According to PubChem BioAssay AID798 (PCMD, 2007):
Out of some 220,000 compounds screened, about 300 (0.14%) were called active. The sample holds actives, similar compounds and a random draw of the others, so the mix is not that of the screen. Values without a mark were called inactive.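 Rule for the calls: active = inhibition of at least 40%; inactive = inhibition below 40%.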

Molecular target: Coagulation factor XI (Homo sapiens) (UniProt P03951)
Assay: human FXIa protease inhibitors, primary screen, biochemical, 1536-well (AID 798);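 note: fluorescence of freed AMC excited at 355 nm; 0% = enzyme without compound and 100% = no enzyme blank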
Conditions: purified FXIa, Boc-Glu-Ala-Arg-AMC fluorogenic substrate; at 5 µM; active compounds read high

Chain of Coagulation factor XI (Homo sapiens) (P03951 19-387 limits assumed): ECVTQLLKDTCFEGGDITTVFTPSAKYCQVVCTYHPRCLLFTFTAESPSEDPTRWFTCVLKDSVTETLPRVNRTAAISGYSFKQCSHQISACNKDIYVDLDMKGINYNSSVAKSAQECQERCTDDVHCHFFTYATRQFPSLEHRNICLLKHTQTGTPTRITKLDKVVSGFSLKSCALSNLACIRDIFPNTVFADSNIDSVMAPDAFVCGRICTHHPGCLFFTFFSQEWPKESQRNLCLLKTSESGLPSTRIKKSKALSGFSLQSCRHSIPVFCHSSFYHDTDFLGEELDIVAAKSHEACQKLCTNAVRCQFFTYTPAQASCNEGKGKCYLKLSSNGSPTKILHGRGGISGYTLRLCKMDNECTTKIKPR
Chain of Coagulation factor XI (Homo sapiens) (P03951 388-625 limits assumed): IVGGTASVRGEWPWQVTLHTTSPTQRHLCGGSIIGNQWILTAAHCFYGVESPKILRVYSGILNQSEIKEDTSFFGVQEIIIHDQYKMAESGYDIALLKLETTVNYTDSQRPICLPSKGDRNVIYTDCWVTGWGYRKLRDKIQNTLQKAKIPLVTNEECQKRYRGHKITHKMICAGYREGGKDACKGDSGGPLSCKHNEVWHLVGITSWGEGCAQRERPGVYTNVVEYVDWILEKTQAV

Structure (SMILES) | inhibition
CCc1cccc(CC)c1NC(=S)Nc1ccc2cn[nH]c2c1 | 0.17%
COc1ccc(CN(Cc2ccc(OC)cc2)C(=O)c2cccs2)cc1 | 54.2% (active)
CCOc1ccc(S(=O)(=O)Nc2nccs2)cc1 | 0.82%
Cc1nnc(NCCO)c2ccccc12 | 6.13%
Cc1cc(C)nc(-n2ncc3c2CC(c2ccc(C(C)C)cc2)CC3=O)n1 (configuration not stated) | 4.85%
COC(=O)Cc1[nH]n(-c2nc3ccccc3s2)c(=O)c1C(C)=Nc1ccc(OC)cc1 | 2.75%
Cc1noc(C)c1COC(=O)COc1ccc(-c2ccccc2)cc1 | 9.94%
O=C(CCl)Nc1ccc(Sc2ccc(NC(=O)CCl)cc2)cc1 | -1.76%
CCC(C)c1ccc(NC(=S)NCc2ccccn2)cc1 (configuration not stated) | -2.96%
CC1=C(C(=O)N(C)C)C(c2ccccc2OC(F)F)NC(=O)N1 (configuration not stated) | 0.62%
COC(=O)c1ccc(/C=N\n2c(C)nnc2C)cc1 | -10.4%
CCC(C(=O)Nc1ccc2c(c1)OCCO2)c1ccccc1 (configuration not stated) | -1.53%
O=C(Cc1ccccc1)Nc1c(C(=O)N2CCCCCC2)cnn1-c1ccccc1 | -2.02%
Cc1ccccc1CN1C[C@@H]2C[C@@H](c3ccc4nsnc4c3)N3CCC[C@@]23C1=O | 2.82%
OC(c1nc2ccccc2[nH]1)C(O)C(O)C(O)c1nc2ccccc2[nH]1 (configuration not stated) | 1.7%
COc1ccc(C(=O)NNC(=O)c2cc(C)[nH]n2)cc1 | 1.62%
CN(C)CC(C)(C)CNC(=O)c1cc(Br)cc(Br)c1O | -3.11%
C/C(=N/O)c1ccc(N2C(=O)C3C4C=CC(C3C2=O)C2C3C(=O)N(c5ccc(/C(C)=N/O)cc5)C(=O)C3C42)cc1 (configuration not stated) | -1.59%
O=C(CCN1CCN(C/C=C/c2ccccc2)CC1)Nc1cccc(F)c1 | -3.15%
N#C/C(=C/c1cccc([N+](=O)[O-])c1)c1nnc2n1CCCCC2 | 0.95%
COc1ccccc1-n1c(C)nc2cc(C(=O)NCc3ccc4c(c3)OCO4)ccc21 | 1.71%

Structure (SMILES) | inhibition
COC(=O)c1c(NC(=O)CCCC(=O)O)sc2c1CCCCC2 | -0.58%
Cc1cccc(N2CCN(Cc3nc(C4CC4)no3)CC2)n1 | -4.4%
CCOCCn1c(-c2ccccc2)nc2ccccc21 | 0.72%
O=C(NC(=O)c1cc(OCC(F)(F)F)ccc1OCC(F)(F)F)Nc1ccccc1 | 10.4%
CC(C)OP(=O)(OC(C)C)C(Nc1ccccc1)c1cccc([N+](=O)[O-])c1 (configuration not stated) | 2.9%
Cc1nc2cc(NC(=O)Nc3cccc(F)c3)ccc2n1C | 43.8% (active)
NS(=O)(=O)c1ccc(CCNC(=O)NC2CCCCC2)cc1 | 3.22%
O=c1[nH]c(SCc2cccc(F)c2)nc2ccccc12 | -1.03%
Cc1c(C(=O)NC(=S)NCc2cccnc2)oc2ccccc12 | -1.74%
CN1CCCN(C(=O)C2CCCCC2)CC1 | -3.43%
COc1cccc(-n2nc(C(=O)N3CCN(Cc4ccccc4)CC3)c3ccccc3c2=O)c1 | -0.09%
COCCN(CCOC)c1nc(N)c2c(N)nc3c(c2c1C#N)CC(=O)N3Cc1ccc(Cl)cc1 | -10.3%
Cc1cnc(NC(=O)Cn2cnc3c2c(=O)n(C)c(=O)n3C)s1 | -1.78%
C[C@H](NC(=O)c1nc[nH]c1C(=O)N[C@@H](C)C(=O)OC(C)(C)C)C(=O)OC(C)(C)C | 1.92%
CCc1ccc(Oc2coc3cc(OC(=O)c4cc5ccccc5oc4=O)ccc3c2=O)cc1 | -3.61%
COc1c(C)cc(C(=O)C2CCCN(S(=O)(=O)c3c(C)noc3C)C2)cc1C (configuration not stated) | 102% (active)
Cc1nc(N)sc1N=Nc1c(C)n(C)n(-c2ccccc2)c1=O | 1.75%
O=C(O)CCN=C1CCc2ccccc2N1 | -7.58%
CCOc1cc(CN2CCN(C(=O)CC(C)C)CC2)ccc1OC | -13.4%
Cn1c(SCC(=O)N2CCOCC2)nnc1-c1ccc2ncccc2c1 | 4.39%
COc1nc(NC2CCCCC2)nc(N2CCCCCC2)n1 | 5.12%

Structure (SMILES) | inhibition
FC(F)(F)c1cccc(-c2nc(COc3ccc(Cl)cc3Cl)no2)c1 | 2.41%
N#Cc1ccccc1NC(=O)COc1c(Br)cc(Br)c2cccnc12 | 0.52%
Cc1cccc2cc(CN(C(=O)c3cccs3)c3ccccc3)c(=O)[nH]c12 | -1.12%
C/C(Cc1ccccc1)=N\NC(=O)CNC(=O)c1ccccc1Cl | 56.6% (active)
CCOC(=O)CN(C)S(=O)(=O)c1ccc(-c2cc(C(=O)OC)sc2C(F)(F)F)cc1 | 32.6%
COc1ccccc1-c1nnc(NC(=O)c2ccc3ncsc3c2)o1 | 10.2%
O=C(Nc1cccc(CCc2ccccn2)c1)c1ccc(Cl)cc1 | 14.3%
C#CCOCCOCCOCCNc1nc(N2CCN(C(=O)[C@H](CCC(=O)O)n3cc(C(N)CO)nn3)CC2)nc(N2CCN(C(=O)[C@H](CCCCN)n3cc(C(N)CC(C)C)nn3)CC2)n1 (some centres not stated) | 0.58%
COc1ccc(OCC(=O)N2CCN(C(=O)c3cccs3)CC2)cc1 | -3.87%
Cc1ccc(OC(=O)CCC(=O)Nc2ccc(Br)cc2)cc1 | -1.21%
O=C(COc1ccc(Cl)cc1[N+](=O)[O-])N1CCCCC1 | -5.02%
CC(=O)NCC(=O)N1CCCC(C(=O)c2ccc3c4c(cccc24)CC3)C1 (configuration not stated) | -4.06%
COCCn1c(N)c(N(Cc2ccccc2)C(=O)C2CCCCC2)c(=O)[nH]c1=O | -2.52%
Cc1cc(NC(=O)c2cccc(N3C(=O)CCC3=O)c2)no1 | 7.9%
CCOC(=O)N1CCN(Cc2nc3ccc([N+](=O)[O-])cc3c(=O)n2-c2cccc(OC)c2)CC1 | -1.56%
Cc1cccc(N(C(=O)Cc2cccs2)C(C(=O)NCc2ccco2)c2ccncc2)c1 (configuration not stated) | -1.59%
CCOC(=O)CSC1=N/C(=C/c2ccc(-n3cncn3)cc2)C(=O)N1C(C)=O | 3.79%
CN(c1ccccn1)c1ncnc2[nH]ncc12 | -2.65%
CC12CN3CCN(CC(C3)/C1=N\NC(=O)c1ccccc1N)C2 | -0.67%
O=S(=O)(NC(=S)Nc1ccccc1)c1ccc(F)cc1 | 4.03%
